Measured values: the supplement of paper PMC13380429

Assays:
[1] = system: Vero E6 infected with SARS-CoV-2; assay: morphology score (similarity to uninfected cells); higher = more like uninfected cells; settings: 24 h
[2] = system: Vero E6 infected with SARS-CoV-2; assay: SARS-CoV-2 infection rate relative to infected DMSO; higher = more infection, active = 60 or less; settings: 24 h

COc1cc(C(C)=O)ccc1OCCCN1CCC(c2noc3cc(F)ccc23)CC1 [iloperidone] (10 µM)
morphology score [1]: -0.112
SARS-CoV-2 infection rate [2]: 111% (inactive)

CC[C@]1(O)C[C@@H]2CN(CCc3c([nH]c4ccccc34)[C@@](C(=O)OC)(c3cc4c(cc3OC)N(C)[C@H]3[C@@](O)(C(=O)OC)[C@H](OC(C)=O)[C@]5(CC)C=CCN6CC[C@]43[C@@H]65)C2)C1 [Vinblastine (sulfate)] (0.833333 µM)
morphology score [1]: -0.0326
SARS-CoV-2 infection rate [2]: 102% (inactive)

CC(=O)N[C@H]1[C@@H](O)[C@H](O)[C@@H](CO)O[C@@H]1O [N-acetylmannosamine] (10 µM)
morphology score [1]: 0.18
SARS-CoV-2 infection rate [2]: 100% (inactive)

NC[C@H]1O[C@H](O[C@H]2[C@H](O)[C@@H](O[C@H]3O[C@H](CO)[C@@H](O)[C@H](N)[C@H]3O)[C@H](N)C[C@@H]2N)[C@H](O)[C@@H](O)[C@@H]1O [kanamycin] (10 µM)
morphology score [1]: 0.227
SARS-CoV-2 infection rate [2]: 100% (inactive)

CN1CCCCC1CCN1c2ccccc2Sc2ccc([S+](C)[O-])cc21 (centres undefined) [mesoridazine] (10 µM)
morphology score [1]: 0.323
SARS-CoV-2 infection rate [2]: 91% (inactive)

C1=N/C2=N/c3ccc(OCCN4CCCC4)c(c3)COC/C=C/COCc3cccc(c3)C(=C1)N2 [pacritinib] (0.833333 µM)
morphology score [1]: 0.286
SARS-CoV-2 infection rate [2]: 80% (inactive)

CNC(=O)Oc1ccccc1OC(C)C [propoxur] (10 µM)
morphology score [1]: -0.276
SARS-CoV-2 infection rate [2]: 118% (inactive)

Cc1c(-c2ccccc2)oc2c(C(=O)OCCN3CCCCC3)cccc2c1=O [flavoxate] (10 µM)
morphology score [1]: 0.4
SARS-CoV-2 infection rate [2]: 88% (inactive)

COc1cc2c(NC3CCN(C)CC3)nc(N3CCCN(C)CC3)nc2cc1OCCCN(C)C (10 µM)
morphology score [1]: 0.124
SARS-CoV-2 infection rate [2]: 116% (inactive)

O=C(O)c1ccc(N2N=C(Cc3ccccc3)/C(=C\c3ccc(-c4ccccc4F)o3)C2=O)cc1 (10 µM)
morphology score [1]: -0.0825
SARS-CoV-2 infection rate [2]: 115% (inactive)

CN1CC(=O)NC1=N [creatinine] (10 µM)
morphology score [1]: 0.0578
SARS-CoV-2 infection rate [2]: 99.5% (inactive)

O=c1c2ccccc2[se]n1-c1ccccc1 [Ebselen] (10 µM)
morphology score [1]: 0.34
SARS-CoV-2 infection rate [2]: 84.5% (inactive)

O=C(O)c1cccnc1 [niacin] (10 µM)
morphology score [1]: 0.195
SARS-CoV-2 infection rate [2]: 102% (inactive)

CCCOc1ccc(S(=O)(=O)N2CCN(CCO)CC2)cc1-c1nc2c(CCC)cn(CC)c2c(=O)[nH]1 [mirodenafil] (10 µM)
morphology score [1]: 0.127
SARS-CoV-2 infection rate [2]: 95.5% (inactive)

OC[C@H]1O[C@@H](n2cnc3c(N[C@H]4CCC[C@@H]4O)ncnc32)[C@H](O)[C@@H]1O (10 µM)
morphology score [1]: 0.227
SARS-CoV-2 infection rate [2]: 100% (inactive)

C/C(O)=C(\C#N)C(=O)Nc1cc(Br)ccc1Br (10 µM)
morphology score [1]: 0.00477
SARS-CoV-2 infection rate [2]: 105% (inactive)

CC1(C)Oc2ccc(C#N)cc2[C@H](N(Cc2ncc[nH]2)c2ccc(Cl)cc2)[C@H]1O (10 µM)
morphology score [1]: 0.455
SARS-CoV-2 infection rate [2]: 81% (inactive)

O=NN(CCCl)C(=O)NC1CCCCC1 [lomustine] (10 µM)
morphology score [1]: -0.0183
SARS-CoV-2 infection rate [2]: 108% (inactive)

COc1ccc(-c2cc(=S)ss2)cc1 [anethole-trithione] (10 µM)
morphology score [1]: 0.0605
SARS-CoV-2 infection rate [2]: 104% (inactive)

CC/C(=C(\c1ccc(O)cc1)c1ccc(OCCN(C)C)cc1)c1ccccc1 [afimoxifene] (10 µM)
morphology score [1]: 0.801
SARS-CoV-2 infection rate [2]: 27.5% (active)

CCC(=O)O[C@@H](O[P@@](=O)(CCCCc1ccccc1)CC(=O)N1C[C@H](C2CCCCC2)C[C@H]1C(=O)O)C(C)C [fosinopril] (10 µM)
morphology score [1]: -0.0286
SARS-CoV-2 infection rate [2]: 104% (inactive)

NC(=S)N/N=C/c1ncccc1N [triapine] (0.833333 µM)
morphology score [1]: 0.051
SARS-CoV-2 infection rate [2]: 106% (inactive)

COc1c(C)c2c(c(O)c1C/C=C(\C)CCC(=O)O)C(=O)OC2 [mycophenolic-acid] (10 µM)
morphology score [1]: -0.0923
SARS-CoV-2 infection rate [2]: 114% (inactive)

CCOC(=O)c1ncc2[nH]c3cccc(OC(C)C)c3c2c1C (10 µM)
morphology score [1]: 0.286
SARS-CoV-2 infection rate [2]: 88.5% (inactive)

CNC(=O)c1ccc2c(c1)S(=O)(=O)c1ccccc1C2=O (10 µM)
morphology score [1]: -0.0141
SARS-CoV-2 infection rate [2]: 108% (inactive)

FC(F)(F)c1cccc(C2=CCN(CCc3ccc4ccccc4c3)CC2)c1 [xaliproden] (10 µM)
morphology score [1]: -0.0559
SARS-CoV-2 infection rate [2]: 108% (inactive)

C[N+]1(C)CCC(OC(=O)C(O)(c2ccccc2)C2CCCC2)C1 (centres undefined) [glycopyrrolate] (10 µM)
morphology score [1]: 0.122
SARS-CoV-2 infection rate [2]: 107% (inactive)

CCCCC/C=C\C=C\CCCCCCCCC(=O)O [trans-10,cis-12-conjugated-linoleic-acid] (10 µM)
morphology score [1]: 0.0778
SARS-CoV-2 infection rate [2]: 104% (inactive)

CC(=O)N(OCc1ccccc1)[C@@H]1c2cc(C#N)ccc2OC(C)(C)[C@H]1O (10 µM)
morphology score [1]: 0.159
SARS-CoV-2 infection rate [2]: 97.5% (inactive)

CC(=O)NNC(=O)N1Cc2ccccc2Oc2ccc(Cl)cc21 (10 µM)
morphology score [1]: 0.0638
SARS-CoV-2 infection rate [2]: 97.5% (inactive)

O=C(/C=C/c1ccc(O)c(O)c1)c1ccc(O)cc1O [butein] (10 µM)
morphology score [1]: 0.256
SARS-CoV-2 infection rate [2]: 106% (inactive)

Cc1sc(N)c(C(=O)c2cccc(C(F)(F)F)c2)c1C (10 µM)
morphology score [1]: -0.0662
SARS-CoV-2 infection rate [2]: 99% (inactive)

c1coc(-c2nnc3sc(C4CCCCC4)nn23)c1 [cardionogen-1] (10 µM)
morphology score [1]: 0.254
SARS-CoV-2 infection rate [2]: 89% (inactive)

C[N+](C)(C)[C@@H](Cc1c[nH]c(=S)[nH]1)C(=O)O [L-ergothioneine] (10 µM)
morphology score [1]: 0.0598
SARS-CoV-2 infection rate [2]: 99% (inactive)

CC(C)COc1ccc(CNC(=O)N(Cc2ccc(F)cc2)C2CCN(C)CC2)cc1 [pimavanserin] (10 µM)
morphology score [1]: 0.709
SARS-CoV-2 infection rate [2]: 23% (active)

O=C(Oc1ccccc1C(=O)O)c1ccccc1O [sasapyrine] (10 µM)
morphology score [1]: 0.0337
SARS-CoV-2 infection rate [2]: 108% (inactive)

COc1cc(Oc2ccnc3cc(OC)c(OC)cc23)ccc1NC(=O)NC(C)c1nccs1 (centres undefined) (10 µM)
morphology score [1]: 0.332
SARS-CoV-2 infection rate [2]: 101% (inactive)

Cc1nccc2[nH]c(=O)ccc12 [medorinone] (10 µM)
morphology score [1]: 0.145
SARS-CoV-2 infection rate [2]: 96.5% (inactive)

O=[N+]([O-])c1cn2c(n1)OC[C@@H](OCc1ccc(OC(F)(F)F)cc1)C2 [pretomanid] (10 µM)
morphology score [1]: 0.0902
SARS-CoV-2 infection rate [2]: 112% (inactive)

C#Cc1cccc(Nc2ncnc3cc(OCCOC)c(OCCO)cc23)c1 (10 µM)
morphology score [1]: -0.0889
SARS-CoV-2 infection rate [2]: 116% (inactive)

CCOC(=O)C1=C[C@]2(CC)CCCN3CCc4c(n1c1ccccc41)[C@@H]32 [vinpocetine] (10 µM)
morphology score [1]: 0.176
SARS-CoV-2 infection rate [2]: 102% (inactive)

O=C1NC(=O)/C(=C/c2ccc(-c3ccc(F)cc3O)o2)S1 (10 µM)
morphology score [1]: 0.146
SARS-CoV-2 infection rate [2]: 108% (inactive)

CC(=O)N[C@@H](CC(=O)O)C(=O)N[C@@H](CCC(=O)O)C(=O)O [spaglumic-acid] (10 µM)
morphology score [1]: 0.121
SARS-CoV-2 infection rate [2]: 88.5% (inactive)

CC[C@@]1(O)C(=O)OCc2c1cc1n(c2=O)Cc2cc3ccccc3nc2-1 [camptothecin] (0.833333 µM)
morphology score [1]: -0.218
SARS-CoV-2 infection rate [2]: 114% (inactive)

Cc1cc(C(C)(C)C)c(O)c(C)c1CC1=NCCN1 [oxymetazoline] (10 µM)
morphology score [1]: 0.233
SARS-CoV-2 infection rate [2]: 100% (inactive)

Nc1nc2ccc(Cl)cc2c2nc(-c3ccco3)nn12 (10 µM)
morphology score [1]: 0.125
SARS-CoV-2 infection rate [2]: 108% (inactive)

O=C1c2ccccc2C(=O)C1c1ccc(Br)cc1 [bromindione] (10 µM)
morphology score [1]: 0.204
SARS-CoV-2 infection rate [2]: 93.5% (inactive)

N#Cc1cnc2c(Cl)cc(NCc3cn(CCN4CCCCCC4)nn3)cc2c1Nc1ccc(F)c(Cl)c1 [cot-inhibitor-1] (10 µM)
morphology score [1]: 0.16
SARS-CoV-2 infection rate [2]: 104% (inactive)

Cn1c(=O)c2[nH]c(Br)nc2n(C)c1=O [pamabrom] (10 µM)
morphology score [1]: 0.0536
SARS-CoV-2 infection rate [2]: 101% (inactive)

CCCCCCCCc1ccc(CCC(N)(CO)CO)cc1 [fingolimod] (10 µM)
morphology score [1]: 0.717
SARS-CoV-2 infection rate [2]: 26.5% (active)

CS(=O)(=O)Nc1ccc(Cc2noc(-c3ccc4[nH]cc(CCN)c4c3)n2)cc1 (10 µM)
morphology score [1]: 0.141
SARS-CoV-2 infection rate [2]: 103% (inactive)

CC/C(=C(/CC)c1ccc(OP(=O)(O)O)cc1)c1ccc(OP(=O)(O)O)cc1 [fosfestrol] (10 µM)
morphology score [1]: 0.11
SARS-CoV-2 infection rate [2]: 96% (inactive)

C=CCN1CC[C@]23CCCC[C@H]2[C@H]1Cc1ccc(O)cc13 [levallorphan] (10 µM)
morphology score [1]: -0.0532
SARS-CoV-2 infection rate [2]: 114% (inactive)

O/N=C/c1ccc(-c2ccc(O)c(F)c2)c(Cl)c1O (10 µM)
morphology score [1]: 0.342
SARS-CoV-2 infection rate [2]: 76.5% (inactive)

CC[C@H]1OC(=O)[C@H](C)[C@@H](O[C@H]2C[C@@](C)(OC)[C@@H](O)[C@H](C)O2)[C@H](C)[C@@H](O[C@@H]2O[C@H](C)C[C@H](N(C)C)[C@H]2O)[C@](C)(O)C[C@@H](C)CN(C)[C@H](C)[C@@H](O)[C@]1(C)O [azithromycin] (10 µM)
morphology score [1]: 0.236
SARS-CoV-2 infection rate [2]: 98.5% (inactive)

COc1cc(C(=O)OCCCN2CCCN(CCCOC(=O)c3cc(OC)c(OC)c(OC)c3)CC2)cc(OC)c1OC [dilazep] (0.833333 µM)
morphology score [1]: -0.00497
SARS-CoV-2 infection rate [2]: 106% (inactive)

COc1cc2c(cc1OC)[C@@H]1Cc3ccc(OC)c(OC)c3CN1CC2 [rotundine] (10 µM)
morphology score [1]: 0.0444
SARS-CoV-2 infection rate [2]: 110% (inactive)

CC[C@@H](Nc1c(Nc2cccc(C(=O)N(C)C)c2O)c(=O)c1=O)c1ccc(C)o1 [navarixin] (10 µM)
morphology score [1]: -0.0629
SARS-CoV-2 infection rate [2]: 110% (inactive)

Cc1ccc(CC2(O)CCN(CCOc3ccc(O)cc3)CC2)cc1 (10 µM)
morphology score [1]: -0.0871
SARS-CoV-2 infection rate [2]: 111% (inactive)

COc1ccc(C(=O)c2c(C)n(CCN3CCOCC3)c3ccccc23)cc1 [pravadoline] (10 µM)
morphology score [1]: 0.0547
SARS-CoV-2 infection rate [2]: 106% (inactive)

O=c1n(CCCN2CCN(c3cccc(Cl)c3)CC2)nc2ccccn12 [trazodone] (10 µM)
morphology score [1]: -0.132
SARS-CoV-2 infection rate [2]: 116% (inactive)

N#Cc1cc2c(OCC(O)CN3CCN(C(c4ccccc4)c4ccccc4)CC3)cccc2[nH]1 (centres undefined) (0.833333 µM)
morphology score [1]: 0.124
SARS-CoV-2 infection rate [2]: 75% (inactive)
